# ChEMBL document CHEMBL3988442, “University of Dundee, Small-Polar-MMV Screening Library” (2021)
# System: Trypanosoma cruzi
# Assay: Trypanosoma cruzi phosphomannomutase and mannose-1-phosphate guanylyltransferase assay
# Type: functional
# Parameters: scale not given: direction of the effect not stated beside the values
# Conditions: 10 µM
row,SMILES,Percent Effect
1,CC(C)c1nc(C2CCCN(C(=O)c3ccnc(N(C)C)c3)C2)no1 (stereo not drawn),-3.62%
2,CC(NC(=O)NCc1cccc(Cl)c1)(C(=O)O)c1ccco1 (stereo not drawn),5.32%
3,Cc1cnc(CN2CCCC(c3cc(C(N)=O)[nH]n3)C2)cn1 (stereo not drawn),-3.01%
4,Cc1cnn(CC2CCCN2C(=O)c2cccnc2N(C)C)c1 (stereo not drawn),1.42%

# Target: T1, Arginase-2, mitochondrial (Homo sapiens) (UniProt P78540)
# T1 sequence (whole entry): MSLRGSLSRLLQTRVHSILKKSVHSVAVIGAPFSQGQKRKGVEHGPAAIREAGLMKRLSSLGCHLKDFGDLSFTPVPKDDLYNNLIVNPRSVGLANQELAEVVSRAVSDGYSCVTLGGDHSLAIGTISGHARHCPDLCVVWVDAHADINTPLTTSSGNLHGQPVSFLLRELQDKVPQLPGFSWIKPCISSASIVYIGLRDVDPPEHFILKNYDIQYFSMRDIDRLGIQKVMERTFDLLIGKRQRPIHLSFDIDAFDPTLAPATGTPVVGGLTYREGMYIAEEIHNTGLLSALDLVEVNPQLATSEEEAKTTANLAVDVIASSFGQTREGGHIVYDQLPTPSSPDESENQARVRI
# Assay: in vitro enzyme assay to detect the production of urea directly proportional to the activity of Arginase II; further: in the data most compounds retested in dose-response had high values
# Type: functional
# Parameters: scale not given: direction of the effect not stated beside the values
# Conditions: 30 µM
row,SMILES,Percent Effect
1,COc1ccc2c(c1)OCC(CNC(=O)c1ccc3[nH]nnc3c1)C2 (stereo not drawn),8.11%
2,Cn1cc(CN2C[C@@H]3COC[C@]3(C(=O)NCCc3ccccc3)C2)cn1,12.4%
3,NC(=O)CN1CCC(c2cncc(-c3cccc(Cl)c3)n2)CC1,2.7%
4,CC(C)CN1CCC(NC(=O)c2ccc(F)cc2F)CC1,7.03%
5,COc1ccc2c(c1)OCC(CNC(=O)c1cnc(NC(C)C)nc1)C2 (stereo not drawn),2.7%
6,c1ccc(O[C@H]2CO[C@@]3(CCN(Cc4ccc5c(c4)OCO5)C3)C2)nc1,7.03%
7,CNC(=O)[C@H]1C[C@@H]2CN(C(=O)c3ccccn3)C[C@@H]2N1S(C)(=O)=O,8.11%
8,CN1[C@H]2CC[C@@H]1CN(C(=O)CCc1csc(N)n1)CC2,3.78%
9,COCC(=O)N1CCC(c2cncc(-c3cccc(F)c3)n2)CC1,-5.95%
10,CN(C)C(=O)CN1CCC(c2cncc(-c3cccc(Cl)c3)n2)CC1,-0.54%
11,COc1ccc(NC2CCc3c2[nH]c(=O)n(C2CCCCC2)c3=O)cc1 (stereo not drawn),4.87%
12,CCC(C(=O)NCc1ccncc1)N(c1ccc(F)cc1)S(C)(=O)=O (stereo not drawn),8.11%
13,CC1=Nc2c(c(=O)[nH]n2C2CCCC2)C(c2ccc(C(=O)O)cc2)S1 (stereo not drawn),7.03%
14,Cc1nsc(N2CCCN(C(=O)NCc3cc(C)on3)CC2)n1,8.11%
